Compound activity deposited in PubChem by several laboratories.
KLK7 zymogen act = proKLK7 (human) activation, primary screen | P49862 | purified proKLK7, EDANS-DABCYL substrate fluorescence; 100% is mature enzyme control, 0% vehicle | activation, % at 7 µM | actives 0.9% (n = 370,000);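 active means activation above the mean of all tested compounds plus 3 SD, computed per campaign excluding outliers beyond control limits, cut at about 13% in these data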
MBD2 inh = blocks human MBD2 binding to methylated DNA; Q9UBB5; inhibition, % at 4.4 µM; TR-FRET, MBD2 binding to methylated oligonucleotide; actives 0.31% (n = 370,000); in the data active means inhibition above about 13%
LEDGF integ inh = blocks HIV-1 LEDGF/p75-dependent DNA integration | TR-FRET IN-LEDGF/p75 DNA integration, Eu/Cy5 | inhibition, % at 3.7 µM | actives 0.64% (n = 370,000) | AID 743269;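 active means inhibition above the screen-wide mean plus 3 SD, cut at about 13% in these data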;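 further: signal is the Cy5 over europium emission ratio at 671 and 618 nm; 0% = plate median of compound wells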
Rin1 Abl inh = inhibitors of human Rin1-Abl protein interaction | TR-FRET Rin1/Abl binding, biochemical | inhibition, % at 7.35 µM | actives 0.4% (n = 360,000) | AID 588664; in the data active means inhibition above about 5%, passing the limit was not always enough
UHRF1 binding = blocks human UHRF1 binding to methylated DNA; inhibition, % at 4.4 µM; AID 687016; actives 0.75% (n = 370,000); UHRF1 binding to methylated oligo, TR-FRET; Q96T88; in the data active means inhibition above about 21%;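 further: UHRF1 SRA domain binding a hemimethylated CpG hairpin DNA probe; 0% = median of test compound wells and 100% = reference inhibitor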
Target sequence (Q96T88 whole entry, looked up, the tested form may be a part): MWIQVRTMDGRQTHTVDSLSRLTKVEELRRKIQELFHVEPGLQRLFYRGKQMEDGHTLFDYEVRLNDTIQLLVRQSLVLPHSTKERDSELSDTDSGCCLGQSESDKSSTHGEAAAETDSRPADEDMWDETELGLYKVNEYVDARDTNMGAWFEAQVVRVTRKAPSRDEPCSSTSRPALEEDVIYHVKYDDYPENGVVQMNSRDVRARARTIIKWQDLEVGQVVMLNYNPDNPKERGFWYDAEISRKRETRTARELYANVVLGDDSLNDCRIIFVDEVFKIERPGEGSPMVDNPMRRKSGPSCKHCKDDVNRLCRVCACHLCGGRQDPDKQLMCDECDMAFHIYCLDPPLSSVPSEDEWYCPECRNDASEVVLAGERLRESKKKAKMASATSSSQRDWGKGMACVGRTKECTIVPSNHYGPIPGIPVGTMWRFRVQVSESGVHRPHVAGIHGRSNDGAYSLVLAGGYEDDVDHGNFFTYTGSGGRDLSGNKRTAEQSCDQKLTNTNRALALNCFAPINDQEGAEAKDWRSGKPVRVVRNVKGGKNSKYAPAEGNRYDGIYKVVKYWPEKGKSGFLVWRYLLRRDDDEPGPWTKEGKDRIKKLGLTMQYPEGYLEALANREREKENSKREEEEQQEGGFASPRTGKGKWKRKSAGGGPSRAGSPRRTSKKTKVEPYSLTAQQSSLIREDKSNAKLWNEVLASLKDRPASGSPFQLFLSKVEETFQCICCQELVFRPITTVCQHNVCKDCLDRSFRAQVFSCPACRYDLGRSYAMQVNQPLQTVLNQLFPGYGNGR
Neddyl block = cullin neddylation inhibition. calls only at 25 µM. TR-FRET cullin neddylation, biochemical. AID 651699. P61081+Q13564. actives 0.58% (n = 360,000); in the data active means inhibition above about 36%
IN multimer act = activates HIV-1 integrase multimerization in LEDGF counter-screen. shares compounds with LEDGF integ inh. TR-FRET HIV-1 integrase multimerization, biochemical. activation, % at 7.7 µM. actives 17% (n = 2,000). AID 1053131; in the data active means activation above about 8.9%
TR-FRET interf = counter-screen for LEDGF/p75 integration inhibitors: TR-FRET optical interference; shares compounds with LEDGF integ inh; TR-FRET optical interference counterscreen, HIV-1 IN multimerization; inhibition, % at 7.7 µM; 2,000 tested, under 10 active; AID 1053135;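 active means inhibition above the mean over all tested compounds plus 3 SD, which no compound reached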;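 further: 0% = integrase with antibodies and DMSO and 100% = antibodies without integrase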
IN-LEDGF confirm = LEDGF/p75-dependent HIV-1 integration inhibition, confirmation; TR-FRET LEDGF/p75-dependent HIV-1 integration, biochemical; AID 1053136; inhibition, % at 3.7 µM; actives 36% (n = 2,000); shares compounds with LEDGF integ inh; in the data active means inhibition above about 14%
An asterisk follows results filed as active; i = inactive; x = no result given; + = active, no number. An excerpt weighted towards active compounds, which were near 3.1% of everything screened.

SMILES	KLK7 zymogen act	MBD2 inh	LEDGF integ inh	Rin1 Abl inh	UHRF1 binding	Neddyl block	IN multimer act	TR-FRET interf	IN-LEDGF confirm
COc1cc(COC(=O)c2cnc(C)cn2)c(OC)cc1Br	-1	-1	37*	2	0	i	3	-16	4
CC(C(=O)N(C)C1CCS(=O)(=O)C1)N1C(=O)/C(=C/c2ccco2)SC1=S (configuration not stated)	0	-2	30*	1	13	i	2	-8	15*
CCc1nnc(N/N=C\c2ccc(OC(C)=O)c(OC)c2)n1N	1	2	30*	7	3	i	-1	5	-3
Cc1ccccc1-c1cc2nc(NCc3cccnc3)n(C)c(=O)c2s1	0	-5	91*	-5	1	i	1	-4	0
CCCn1c(=O)c(C(=O)NNS(=O)(=O)c2ccc(Cl)cc2)c(O)c2ccccc21	0	-4	0	-3	-4	i	x	x	x
CC(=O)c1cc2c(C)cc(=O)oc2cc1O	-73	3	-2	0	-6	x	x	x	x
CCOc1cc(/C=N/Nc2nnc(C)n2N)ccc1OC(C)=O	1	1	30*	4	8	i	2	-7	4
O=S(=O)(NCC(c1cccnc1)N1CCOCC1)c1ccccc1 (configuration not stated)	0	2	0	0	13	i	x	x	x
O=C(c1cc(-c2cccc(O)c2)on1)N1CCCCCC1	1	2	47*	4	-1	i	0	1	-3
CCC(C)c1ccccc1N1CC(C(=O)N2CCN(S(=O)(=O)c3cccc([N+](=O)[O-])c3)CC2)CC1=O (configuration not stated)	0	1	1	-2	-1	i	x	x	x
CCc1ccc(-c2cc(C)no2)cc1S(=O)(=O)NCc1ccccc1OC	0	0	4	-3	-3	i	x	x	x
O=C(O)C1Nc2c(O)cccc2C2C=CCC12 (configuration not stated)	1	37*	70*	20*	74*	i	8.9*	-30	77*
CN1OC[C@@H]2CN[C@H](c3ccc(-c4cc5ccccc5o4)cc3)C[C@@H]21	x	x	x	-2	x	i	x	x	x
Oc1cccc(Nc2ccccc2)c1	0	0	16*	1	-1	i	26*	-83	1
Cc1cc(C)cc(N(CCC#N)C(=O)CSc2ncnc3sccc23)c1	0	-1	-2	3	2	i	x	x	x
O=C(CCNS(=O)(=O)c1ccccc1)OCC(=O)c1ccc[nH]1	0	10	0	0	4	i	x	x	x
CC(=O)Nc1cc2c(cc1[N+](=O)[O-])-c1ccccc1C2=NO	0	-8	15*	1	-4	i	0	1	1
CC(C)c1[nH]nc2c1C(c1ccc(OC(=O)c3ccco3)cc1)C(C#N)=C(N)O2 (configuration not stated)	0	2	1	0	-4	i	x	x	x
COCCCN1C(=O)C(=O)/C(=C(/O)c2ccccc2)C1c1ccc2c(c1)OCO2 (configuration not stated)	0	0	30*	-2	-6	i	-1	4	3
CC(=O)N1CCN(c2ccc(N)cc2)CC1	0	5	26*	-8	14	i	0	0	-1
CCc1nnc(N/N=C/c2ccc(O)c(OC)c2)n1N	0	-3	55*	0	3	i	-1	3	-6
COC(=O)C1=C(C)N(Cc2cccc(C(F)(F)F)c2)C(=NCc2ccc(C(F)(F)F)cc2)NC1c1cccc(C(F)(F)F)c1 (configuration not stated)	0	-1	-4	x	-3	x	x	x	x
Cc1cc2c(c(=O)o1)[C@@]1(C(=O)N(C)c3ccccc31)C1=C(CC3(CCCCC3)OC1=O)O2	0	4	-1	x	0	x	x	x	x
Cc1ccc(S(=O)(=O)/N=C2/NC(=O)/C(=C/c3ccc(Br)o3)S2)cc1	1	25*	38*	-3	81*	i	1	-5	11
COc1ccc(CS(=O)(=O)CC(C)(O)c2ccc(Cl)cc2)cc1 (configuration not stated)	0	-5	14*	0	-3	i	0	-2	0
SMILES	KLK7 zymogen act	MBD2 inh	LEDGF integ inh	Rin1 Abl inh	UHRF1 binding	Neddyl block	IN multimer act	TR-FRET interf	IN-LEDGF confirm
CSC1=N/C(=C\c2ccc(C)o2)C(=O)S1	1	-11	14*	-2	-4	i	1	-5	6
O=C(O)c1ccc(-c2nc(-c3ccccc3)c(-c3cccs3)[nH]2)cc1	10	1	-3	-1	0	x	x	x	x
CC1C(=O)N(Cc2cn(Cc3ccco3)nn2)CCS(=O)(=O)N1Cc1ccc(-c2cccnc2)cc1 (configuration not stated)	0	10	17*	1	3	i	5	-24	13
CCc1ccc(CN2CCC(CO)(CC3CCCCO3)CC2)o1 (configuration not stated)	0	-2	13*	2	0	i	0	2	1
COC(=O)CSc1nc2c(cnn2-c2ccc(F)cc2)c(=O)[nH]1	-1	-3	3	-1	1	i	x	x	x
CC1CCN(C(=O)C(C)NCc2ccc(F)cc2)CC1 (configuration not stated)	-1	-2	3	-2	1	i	x	x	x
COc1ccccc1N(CC(=O)NCc1ccco1)S(=O)(=O)c1ccc(C)cc1	0	8	23*	0	29*	i	5	-17	28*
O=C(N/N=C/c1ccc(O)cc1O)C(=O)N/N=C/c1ccc(O)cc1O	-2	6	15*	6	-2	i	13*	-64	26*
COCOc1cccc(CN2CCC(C)(Oc3ccc(C(C)=O)cc3)C2)c1 (configuration not stated)	0	2	-1	-4	1	i	x	x	x
O=C(c1cccc(S(=O)(=O)Nc2ccccc2Cl)c1)N1CCCCCC1	0	2	-2	-2	1	i	x	x	x
Cc1ccc(C(C(=O)NCc2ccc(F)cc2)N(Cc2ccco2)C(=O)c2snc(C(N)=O)c2N)o1 (configuration not stated)	0	1	2	1	-4	i	x	x	x
O=C(NCc1ccco1)c1ccc(S(=O)(=O)N2CCCCC2)cc1	1	-2	-3	0	0	i	x	x	x
